From PubChem BioAssay
HCMV antiviral: blocks human cytomegalovirus replication | HFF cells, HCMV-luciferase reporter, 72 h; active compounds read low | activity change, negative = inhibition, % at 57.5 µM | 4.5% of 410,000 active | AID 1259415; in the data active = activity change below about -60%; inconclusive = no clear call, values can overlap the other calls; inactive = above about -39%
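Luciferase read-out from HCMV-luciferase-infected HFFs (MOI 1 PFU/cell) 72 h post infection at 37C; compounds added after 16 h cell attachment; activity normalized between buffer-only basal and Salinomycin (10uM) inhibitor controls.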
Pf growth 48h: inhibits P. falciparum growth in the first generation, 48 h | P. falciparum luciferase growth in erythrocytes, 48 h | Potency, µM (doses to about 28.7 µM), hits mostly inhibitors | 5.9% of 310,000 active
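In quantitative HTS format, infected erythrocytes bearing luciferase-reporter parasites were treated for a single generation at 37 C. Luminescence after adding detection reagent served as the growth measure.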
Pf growth 96h: P. falciparum growth inhibition at 96 hour, primary screen for plastid delayed-death inhibitors. P. falciparum luciferase reporter growth, 96 h. Potency, µM (titrated, usually from 28.7 µM), actives largely listed as inhibitors. 6.9% of 320,000 active
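Erythrocytes infected with luciferase-expressing P. falciparum were dispensed at 2% hematocrit and 0.05% parasitemia (final), then incubated with compounds 96 hours at 37 C in 5% CO2. Luminescence after detection reagent addition reported growth.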
CHX counter: affects cycloheximide protein synthesis inhibition readout, counter-screen; 12% of 300,000 active; AID 2314; cell reporter, cycloheximide protein synthesis inhibition counterscreen; max response, %; in the data active = max response mostly above about 13%, no sharp cut-off; inactive = mostly below about 14%; also: read at 38.3 µM for the half of the compounds with a filed dose
Shiga toxin inh: Shiga toxin inhibition | Vero cells, Shiga toxin protein synthesis inhibition reporter | inhibition, % at 38.7 µM | 9.2% of 290,000 active; in the data active = inhibition mostly above about 28%, no sharp cut-off; inactive = mostly below about 43%
Each line names hits and unclear results; the compound was inactive in the other large screens. Sampled rows, rich in hits. Any-hit rate of the full collection: about 20%. Unless noted, calls follow the shape of the dose curve; as a rule, active = well fitted inhibition curve with a large enough effect; inconclusive = small, poorly fitted or top-dose-only effect, or another doubt; inactive = no such curve, though single readings can be large or run the other way.

CC1CC(C)CN(CCCNC(=O)CCC(=O)N2CCOc3ccccc32)C1 (stereo unspecified)	HCMV antiviral -64.6, Pf growth 96h inconclusive
COc1ccc(CCNC(=O)C2CCCN(S(=O)(=O)c3cc(C)ccc3OC)C2)cc1OC (stereo unspecified)	Pf growth 48h 12µM, Pf growth 96h 5.2µM
CCOc1ccc(N(CC(=O)NC2CCCCC2)C(=O)CCC(=O)Nc2ccccn2)cc1	Pf growth 48h inconclusive
N#CC1=C(N)Oc2c(ccc3cccnc23)C1c1cccnc1 (stereo unspecified)	HCMV antiviral -99, Pf growth 48h inconclusive (no result: Pf growth 96h)
COC(=O)NC(NC(=S)Nc1ccc([N+](=O)[O-])cc1)C(Cl)(Cl)Cl (stereo unspecified)	HCMV antiviral inconclusive, Pf growth 48h 12µM
CC(C)c1nnc(NC(=O)c2cc3ccccc3o2)s1	CHX counter 33, Shiga toxin inh 111
O=C(NCC1COc2ccccc2O1)c1ccc(-n2cncn2)c([N+](=O)[O-])c1 (stereo unspecified)	Pf growth 96h inconclusive (no result: CHX counter, Shiga toxin inh)
C=CCOC(/C=C/c1ccccc1)CC (stereo unspecified)	none (no result: HCMV antiviral, Pf growth 48h, Pf growth 96h)
Cc1cc(C)c(S(=O)(=O)NCC(c2ccco2)N2CCc3ccccc3C2)c(C)c1 (stereo unspecified)	Pf growth 48h 9.28µM, Pf growth 96h inconclusive (no result: CHX counter, Shiga toxin inh)
CC(=O)Nc1ccc(-c2ccnc3c2CC(C)(C(=O)Nc2cccc(C(C)=O)c2)O3)cc1 (stereo unspecified)	none (no result: Pf growth 48h, Pf growth 96h, CHX counter, Shiga toxin inh)
N/C(=N\OC(=O)C1CCCCC1)c1ccc(Br)cc1	CHX counter 23, Shiga toxin inh 51
N=c1c2c(ncn1Cc1ccco1)Oc1ccc3ccccc3c1C2c1ccccc1 (stereo unspecified)	Pf growth 48h 10µM, Pf growth 96h inconclusive, CHX counter 20, Shiga toxin inh active
C/C(=C\C(=O)c1ccc(C)cc1)Nc1ccc(N2CCOCC2)cc1	Pf growth 48h inconclusive (no result: HCMV antiviral)
Cc1cc(C)nc(SCC(=O)c2ccc3c(c2)OCCO3)n1	Pf growth 96h inconclusive, CHX counter 25.6
COc1ccc(C2c3ccc4ccccc4c3Oc3ncn(CCO)c(=N)c32)cc1OC (stereo unspecified)	Pf growth 48h 10µM, Pf growth 96h inconclusive (no result: HCMV antiviral)
CCOc1cc2c(cc1OC)C(NC(=O)c1ccco1)CC2=O (stereo unspecified)	none
O=C(Nc1ccc2c(c1)oc1ccccc12)c1cccnc1	Pf growth 48h inconclusive, Pf growth 96h 2.1µM, CHX counter 38
Cc1onc(-c2ccccc2)c1CNS(=O)(=O)c1ccc(F)cc1F	none
CC(C(=O)N1CCOCC1)n1cc([N+](=O)[O-])cn1 (stereo unspecified)	none
COC(=O)c1ccc(CSc2nc3c(c(=O)n2-c2ccc(Br)cc2)SCC3)o1	Pf growth 96h 9.3µM (no result: Pf growth 48h)
CC(C)c1ccc(OCC(=O)NCCO)cc1	CHX counter 53, Shiga toxin inh 93
COc1ccc(Oc2cc(F)nc(N)n2)cc1	none
Cc1nn(CC(=O)NCCc2ccccc2)c(=O)c2nn(-c3ccccc3)c(C)c12	none (no result: Pf growth 48h, Pf growth 96h, CHX counter, Shiga toxin inh)
CC1(NC(=O)c2cc(-c3cccs3)nn2-c2ccccc2)CCS(=O)(=O)C1 (stereo unspecified)	none (no result: CHX counter, Shiga toxin inh)
O=C(CSCc1cnn(-c2ccccc2)c1-n1cccc1)NCc1cccc(Cl)c1	none (no result: Pf growth 48h, Pf growth 96h, CHX counter, Shiga toxin inh)
Cc1ccc(NCC(=O)N=Nc2c(O)[nH]c3ccc([N+](=O)[O-])cc23)cc1	Pf growth 96h inconclusive, CHX counter 43.5
c1ccc(CNCCc2c[nH]c3ccccc23)cc1	none
Cc1ccc2oc(-c3cccc(NC(=S)NC(=O)c4cccs4)c3)nc2c1	CHX counter 41, Shiga toxin inh 24
Cc1cccn2c(=O)nc(SCC(=O)Nc3ccc4c(c3)OCCO4)nc12	Pf growth 48h inconclusive (no result: CHX counter, Shiga toxin inh)
CCOc1nc(N=C(N)N)nc2c(C)cccc12	Pf growth 48h 8.3µM, Pf growth 96h 0.59µM
CCc1ccc(CNC(=O)C2CCCN(c3nnc(C)c4c(C)n(-c5ccccc5)nc34)C2)cc1 (stereo unspecified)	HCMV antiviral -108, Pf growth 48h inconclusive, Pf growth 96h inconclusive
CCOC(=O)c1sc(NC(=O)CSc2nc3c(c(=O)n2-c2ccc(F)cc2)SCC3)c(C(=O)OCC)c1C	Pf growth 48h 2.6µM, Pf growth 96h 2.9µM (no result: HCMV antiviral)
Cc1ccc(CNC(=O)CN2CCCN(Cc3ccc(F)cc3)S2(=O)=O)cc1	none (no result: Pf growth 48h, Pf growth 96h, CHX counter, Shiga toxin inh)
Cc1cc(C)n(CC(O)COc2ccccc2Br)n1 (stereo unspecified)	Pf growth 96h inconclusive
Cc1cc(C(=O)CN2CCC(C)CC2)c(C)n1-c1ccc(F)cc1	CHX counter 32.0, Shiga toxin inh 22.0
CC(C)(Cc1ccccc1)NC(=O)C(=O)c1cn(CC(=O)N2CCOCC2)c2ccccc12	HCMV antiviral inconclusive, Pf growth 96h inconclusive
Cc1cc(C)nc(N/N=C/c2ccccc2OCc2ccc(Cl)cc2)n1	Pf growth 96h inconclusive
COc1ccccc1CNC(=O)COCc1cc(-c2cccs2)on1	none (no result: Pf growth 48h, Pf growth 96h, CHX counter, Shiga toxin inh)
CN1CCN(c2ccc(C(=O)c3ccccc3)cc2[N+](=O)[O-])CC1	Pf growth 96h inconclusive, CHX counter 40, Shiga toxin inh 32
CSc1nnc(NC(=O)c2ccco2)s1	CHX counter 16 (no result: Shiga toxin inh)
Cc1cc(NC(=O)CSc2nnc(-c3c[nH]c4ccccc34)n2-c2ccc(F)cc2)no1	HCMV antiviral inconclusive
O=C(CCNC(=O)C1CCN(S(=O)(=O)c2ccccc2)CC1)Nc1cccc(C(F)(F)F)c1	CHX counter 16
COC(=O)C(NC(=O)c1ccccc1Cl)(Nc1ncc(S(=O)(=O)c2ccc([N+](=O)[O-])cc2)s1)C(F)(F)F (stereo unspecified)	Pf growth 48h inconclusive (no result: Pf growth 96h)
S=c1[nH]nc(COc2ccccc2)n1/N=C/c1ccccc1Cl	HCMV antiviral inconclusive (no result: Pf growth 48h)
Cc1ccc(NC(=O)C(=O)NCCN2CCN(Cc3ccc([N+](=O)[O-])cc3)CC2)cc1	Pf growth 96h 0.47µM
CN1CCC[C@@H]1c1cccnc1	Pf growth 96h 15µM (no result: HCMV antiviral, CHX counter, Shiga toxin inh)
Cc1nc(NN)c2c3c(sc2n1)COC(C)(C)C3	Pf growth 48h inconclusive, Pf growth 96h inconclusive
CCOC(=O)N/N=C\C=C\c1ccc2c(c1)OCO2	Pf growth 96h inconclusive, CHX counter 35
O=C(C1CCN(Cc2cccs2)CC1)N1CCN(Cc2ccc3c(c2)OCO3)CC1	HCMV antiviral -103.6
COc1ccc(Nc2oc(-c3ccccc3)nc2C#N)cc1	Pf growth 96h inconclusive, CHX counter 14, Shiga toxin inh 70
O=C(Nc1ccc(Cl)cc1)N1CC2CC(C1)c1cccc(=O)n1C2 (stereo unspecified)	CHX counter 28.0
CCO[C@H]1c2c(ccc3ccc(=O)oc23)OC(C)(C)[C@@H]1O	none (no result: CHX counter, Shiga toxin inh)
COc1ccccc1N1CCN(C(=O)c2ccc3c(c2)CCN3S(C)(=O)=O)CC1	Pf growth 96h inconclusive
Cc1oc(S(=O)(=O)N2CCCC2)cc1C(=O)Nc1ccccc1	none
COc1ccc(C2c3ccc4ccccc4c3Oc3ncn(CCCO)c(=N)c32)cc1 (stereo unspecified)	Pf growth 48h 5.2µM, Pf growth 96h inconclusive
O=C(Cn1cnc2ccccc2c1=O)NCCCN1CCCC1=O	none (no result: CHX counter, Shiga toxin inh)
CCC1=C(c2ccc(C)cc2)S(=O)(=O)N=C1N1CCC(C(=O)NCc2ccc(N(C)C)cc2)CC1	none (no result: Pf growth 48h, Pf growth 96h, CHX counter, Shiga toxin inh)
COc1cc(OC)c(C(=O)OCC(=O)NCCC2=CCCCC2)cc1OC	Pf growth 96h inconclusive (no result: CHX counter, Shiga toxin inh)
